Luc counter – Counterscreen for Luciferase (Kinase-Glo TM) Inhibition; AID 1379, 2008; Potency, µM (highest dose often 38.3 µM), for inactives: at the highest dose activity change, negative = inhibition, most hits filed as inhibitors; Kinase-Glo luciferase, ATP luminescence, 8 min; Luciferin 4-monooxygenase (Photuris pensylvanica), Q27757; actives 0.28% (n = 200,000); further: on the % scale 0 is the no-effect control and ±100 the full control effect; nearly all actives have a fitted effect of over 60% in size
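Compounds were added to a substrate mix at pH 7.2 (50 mM imidazole, 10 uM ATP, within the enzyme's linear range), followed by Kinase-Glo detection reagent; luminescence was measured after 8 minutes at ambient temperature.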
Rab9 promoter act – qHTS Assay for Rab9 Promoter Activators | actives 2.8% (n = 320,000) | Potency, µM (titrated, usually from 9.22 µM), for inactives: at the highest dose activation, negative = inhibition, actives largely listed as activators | Huh7 Rab9 promoter-luciferase reporter, luminescence, 24 h; further: % of control where 0% means no effect; nearly all actives have a fitted effect of over 60% in size
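Luminescence read-out: Huh7 cells stably expressing Rab9-luciferase, treated 24 h with compound at 37 °C, then lysed with luciferase reagent for 10 min at ambient before reading.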
FLuc counter – qHTS profiling assay for firefly luciferase inhibitor/activator using purifed enzyme and Km concentrations of substrates (counterscreen for miR-21 project) | purified FLuc, Km substrates, luminescence inhibition | Potency, µM (top dose mostly 57.5 µM), for inactives: at the highest dose activity change, negative = inhibition, most hits filed as inhibitors | actives 6.9% (n = 360,000) | AID 588342, 2011;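 further: plate controls were vehicle for no effect and reference inhibitor for full effect; nearly all actives have a fitted effect of over 55% in size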
Target sequence (P08659 whole entry, looked up): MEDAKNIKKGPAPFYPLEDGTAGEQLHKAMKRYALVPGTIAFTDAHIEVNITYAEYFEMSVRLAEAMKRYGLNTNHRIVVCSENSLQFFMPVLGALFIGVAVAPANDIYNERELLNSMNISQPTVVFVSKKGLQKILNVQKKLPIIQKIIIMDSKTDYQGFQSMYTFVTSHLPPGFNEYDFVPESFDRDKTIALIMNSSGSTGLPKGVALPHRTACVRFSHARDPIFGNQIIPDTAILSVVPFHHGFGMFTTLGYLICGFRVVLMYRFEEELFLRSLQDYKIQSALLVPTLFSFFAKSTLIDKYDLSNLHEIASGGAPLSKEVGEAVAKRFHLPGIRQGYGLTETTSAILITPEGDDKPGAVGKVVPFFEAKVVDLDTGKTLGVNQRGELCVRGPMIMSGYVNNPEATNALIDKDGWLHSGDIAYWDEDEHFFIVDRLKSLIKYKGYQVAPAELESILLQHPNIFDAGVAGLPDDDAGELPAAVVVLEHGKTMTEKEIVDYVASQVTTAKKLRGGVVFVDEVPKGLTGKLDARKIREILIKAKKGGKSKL
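Purified P. pyralis luciferase (10nM final) with 10uM D-luciferin and 10uM ATP (Km levels) in 50mM Tris acetate pH 7.5, 10mM Mg acetate, 0.01% Tween-20, 0.05% BSA; qHTS 6-point titration, ~60 µM downward; luminescence read.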
ELG1 genotox – qHTS screen for small molecules that induce genotoxicity in human embryonic kidney (HEK293T) cells expressing luciferase-tagged ELG1; HEK293T ELG1-luciferase reporter, luminescence, 16 h; Potency, µM (titrated, usually from 46 µM), inactives show at the top dose activity change, positive = activation, most hits filed as activators; actives 1.3% (n = 330,000); AID 504466, 2011; further: % of control where 0% means no effect; nearly all actives have a fitted effect of over 60% in size
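Reporter readout depends on ELG1 protein level, which increases with genetic stress. After 16 hr compound exposure at 37 °C, luciferase activity was quantified using ONE-Glo.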
NPC1 prom act – qHTS Assay for NPC1 Promoter Activators | AID 485313, 2010 | Potency, µM (series often up to 9.22 µM), inactives show top-dose activation, most hits filed as activators | actives 2.4% (n = 320,000) | Huh7 NPC1 promoter luciferase reporter, 24 h; further: % of control where 0% means no effect; nearly all actives have a fitted effect of over 60% in size
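In 1536-well qHTS, Huh7 cells harboring an NPC1 promoter–luciferase construct received compound for 24 h; activation was quantified by luminescence following luciferase reagent addition.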
SMN2 splice enh – qHTS Assay for Enhancers of SMN2 Splice Variant Expression; AID 1458, 2008; HEK293 SMN2-luciferase splicing reporter, luminescence, 30-36 h; Potency, µM (series often up to 46.1 µM), for the others: at the highest dose activity change, positive = activation, most hits filed as activators; actives 2.8% (n = 210,000); further: % of control where 0% means no effect; nearly all actives have a fitted effect of over 55% in size
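HEK293 cells carry an SMN2 […]–luciferase reporter in which exon 7 inclusion puts luciferase in frame. Cells were plated 10-12 h before compound addition, then incubated 30-36 h at 37C. ONE-Glo luminescence was read; sodium butyrate at 4.5 mM final served as control.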
Active calls of the source: *; ? = inconclusive; · = no result given; [ ] = remark or other dose. Most compounds without a hit are left out; they make up all but 7.5% or so of the library. The call rests on the fitted dose curve; in most records, active means well fitted curve in the direction sought with a large enough effect; inconclusive means small, poorly fitted or top-dose-only effect, or another doubt; inactive means no such curve, though single readings can be large; an effect the other way counts as inactive or inconclusive. Potency means the concentration at half of the fitted maximal effect.

SMILES | Luc counter | Rab9 promoter act | FLuc counter | ELG1 genotox | NPC1 prom act | SMN2 splice enh
COc1ccc(NC(=O)c2ccc(-n3nc(C)cc3C)cc2)cc1OC | -8.9% | 17.8% | 15.1µM* | -0.2% | -1.7% | -21.3%
Cc1nc2ccc(S(=O)(=O)NC(C(=O)NCc3ccc(Cl)cc3)C(C)C)cc2s1 (stereo not drawn) | · | · | 1.3% | · | · | -9.9%
CC(=O)/C=C1\C(=O)N(C)c2ccccc21 | · | -43.9%[46.1 µM] | · | · | -30.1%[46.1 µM] | ·
CCCCN(CC)CCCNC(=O)Cn1nc(CC)n2c(cc3sccc32)c1=O | · | · | 6.2% | · | · | 13.9%
CCOC(=O)C(/C(N)=N/C(=O)Nc1ccccc1)=C(\C)O | -7.7% | 1.5% | 6.01µM* | 4.2% | 6.3% | -4.3%
O=C(COc1cccc(Cl)c1)Nc1ccc2c(c1)CCC2 | -3.0% | 12.8% | ? | 3.0% | 12.1% | 20.2%
O=C(Nc1cc2c(cc1Br)OCCO2)c1ccco1 | -8.5% | 29.6% | 23.9µM* | ? | 23.2% | 12.6µM*
COc1ccc(OCc2nc3ccccc3n2Cc2ccc(C(C)(C)C)cc2)cc1 | · | · | 9.53µM* | · | · | 11.2µM*
CC(C)(C)C(=O)Nc1ccc(C(=O)NNC(=O)c2ccccc2)cc1 | -2.3% | 20.0% | ? | 9.5% | 16.6% | 7.6%
CCCCNc1nc(C)nc2c1nc(-c1ccccc1)n2C(C)CCCN(CC)CC (stereo not drawn) | 0.7% | · | · | · | · | -12.4%
COC(=O)c1ccc(/C=C2\N=C(SC)SC2=O)cc1 | · | 0.6% | -6.5% | 0.1% | -0.1% | ·
c1ccc(-c2nc3c(ccc4ccccc43)[nH]2)nc1 | -15.4% | ? | 3.79µM* | 17.9% | 2.82µM* | 14.1µM*
CCOC(=O)c1ccc(N2C(=O)c3[nH]nc(-c4ccc(C)cc4)c3C2c2cccs2)cc1 (stereo not drawn) | · | · | 1.2% | · | · | -12.2%
Cc1ccc(-c2cn3c(=O)cc(C)[nH]c3n2)cc1 | -6.1% | 0.794µM* | 0.849µM* | ? | 1.58µM* | 10µM*
O=C(CSc1nnc(-c2ccccc2F)o1)N1CCNC1=O | · | 3.16µM* | 13.5µM* | ? | 2.51µM* | ·
Cc1nn2c(=O)cc(COc3ccc(/C=C(\C#N)C(=O)Nc4ccc(F)cc4)cc3)nc2s1 | · | · | 2.0% | · | · | -8.8%
Cc1cccc(C(=O)Nc2ccc(O)cc2)c1 | -12.1% | ? | ? | 26.6% | ? | 27.3%
Cc1ccc(-n2nc(C)c3c(C(=O)NCCc4ccc(S(N)(=O)=O)cc4)cc(C)nc32)cc1 | · | · | 5.7% | · | · | ·
O=C(c1cc(COc2c(F)cccc2F)on1)N1CCC(c2ccccc2F)C1 (stereo not drawn) | -3.5% | ? | 15.1µM* | ? | 28.7% | ·
COc1ccc(-c2cc(C(=O)Nc3cccc(O)c3)no2)cc1 | · | 3.98µM* | 0.379µM* | ? | ? | ·
O=C(Cn1c(=O)oc2cc(S(=O)(=O)N3CCCCC3)ccc21)NCc1ccc(Cl)cc1 | · | · | -12.9% | · | · | -42.4%
O=C(CCn1c2c(c3ccccc31)CCCC2)NNC(=O)c1ccccc1[N+](=O)[O-] | -1.8% | -0.4% | ? | 1.0% | -1.7% | 1.2%
CCNC(=S)NNC(=O)c1cc(CC(C)C)nc2ccccc12 | -0.8% | 4.7% | ? | -2.0% | -8.2% | -17.9%
CCC(=O)NC(=S)Nc1ccc2oc(-c3ccc(OC)cc3)nc2c1 | -0.3% | ? | -4.3% | 16.4µM* | 2µM* | 7.94µM*
O=C(Nc1cc(Cl)cc(Cl)c1)c1cnn2cccnc12 | 1.5% | 19.6% | -12.6% | 5.0% | 2.2% | 8.2%
SMILES | Luc counter | Rab9 promoter act | FLuc counter | ELG1 genotox | NPC1 prom act | SMN2 splice enh
CS(=O)(=O)N1CCC2(CC1)CN(c1cccc(-c3ccccc3)c1)C2 | -4.1% | · | · | · | · | -37.5%
CC(C)[C@@H](CC(=O)N[C@@H]1CCNC[C@H]1C(=O)N[C@H](CC(=O)N[C@@H](CCC(=O)O)CC(=O)O)Cc1c[nH]c2ccccc12)NC(=O)C[C@H](Cc1ccccc1)NC(=O)[C@@H]1CNCC[C@H]1N | 0.4% | · | · | · | · | -7.0%
O=S(=O)(N/N=C\c1ccc2c(c1)OCO2)c1ccccc1 | · | 0.1% | 21.3µM* | 7.8% | -0.5% | ·
O=C(/C=C\C=C/c1ccc2c(c1)OCO2)N1CCCCC1 | -8.2%[17.1 µM] | · | · | · | · | ?
COc1cccc(/C=N/NC(=O)CCCc2ccc(OC)c(C)c2)c1 | -0.4% | -2.2% | 19µM* | -0.9% | -1.4% | -15.9%
Cc1ccc(NC(=O)c2cccc(NC(=O)CCC(=O)O)c2)cc1C | -2.6% | 4.9% | 8.49µM* | 2.5% | -3.4% | -4.6%
CC1CCc2[nH]c3ccc(C(=O)NCC4CCCO4)cc3c2C1 (stereo not drawn) | · | ? | 9.53µM* | 7.9% | 23.3% | ·
C=CCn1c(SCC(=O)Nc2ccccc2C)nnc1-c1ccncc1 | -2.7% | 3.6% | 0.1% | -1.6% | 0.8% | 4.5%
O=C(COC(=O)c1ccccc1F)NC1CC1 | · | -3.0% | -15.0% | 1.7% | -3.4% | ·
Cc1ccc(C(=O)Nc2ccc(O)cc2C(=O)O)cc1 | 17.1% | -0.9% | 10.7µM* | -4.9% | -3.8% | -2.7%
O=C(COC(=O)c1ccccc1F)NC1CCCC1 | · | -1.0% | 23.9µM* | 1.1% | -2.5% | ·
CCOC(=O)c1noc2ncn(Cc3ccc([N+](=O)[O-])cc3)c(=O)c12 | · | · | 1.3% | · | · | ·
COc1ccc(CCNc2nc(-c3ccc(O)cc3)cs2)cc1OC | · | 0.1% | 16.9µM* | 5.2% | 1.9% | ·
COc1ccc(OC)c(-c2csc(NC(=O)c3ccccc3F)n2)c1 | · | -2.8% | 15.1µM* | 8.3% | -0.1% | ·
CCOc1ccc(C2c3c(-c4ccc(C)cc4)n[nH]c3C(=O)N2c2ccc(Cl)cc2)cc1 (stereo not drawn) | · | · | 1.7% | · | · | -8.7%
O=C(CCn1c(=O)oc2ccccc21)Nc1ccc2c(c1)OCCO2 | · | ? | 19µM* | ? | ? | ·
Cc1nc(SCC(=O)Nc2nc3ccccc3s2)c(C#N)c(C)c1C | -3.1% | -48.2% | 2.13µM* | -12.4% | -26.2% | -101.9%
CCN(CC)c1ccc(NC(=O)c2cccc(C)c2OC)c(C)c1 | -12.2% | ? | 10.7µM* | ? | 1.12µM* | ?
Cc1ccc(-c2nc(-c3ccncc3)no2)c(Cl)c1 | · | ? | 0.477µM* | 0.461µM* | 0.631µM* | ·
N/C(=N\OC(=O)CC1CCCCC1)c1ccc(Cl)cc1 | · | -5.1% | 7.57µM* | ? | 4.0% | ·
COCCn1c(C)cc(C(=O)COC(=O)c2ccc(Br)o2)c1C | -9.6% | ? | 1.9µM* | 4.11µM* | 3.16µM* | 26.0%
Cc1ccc2nc(Cl)c3cc(C(=O)N(C)C4CCCCC4)sc3c2c1 | · | · | -1.6% | · | · | -2.4%
